Source: the supplement of paper PMC11219838
Unmarked numbers belong to inactive results.

Each molecule was assayed on Caenorhabditis elegans L1 (N2) (assay: survival and reproduction score of C. elegans L1 (0: 0-10 living worms, 1: 11-20, 2: 21-50, 3: >50, 4: overgrown) (score 0-4); higher = more worms, less nematicidal, active = 1 or less; extreme values may be limits of the assay). Conditions: 60 µM; 6 days; temperature: 20 °C.
In short: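 After compound was pinned to 60 µM final (0.6% v/v DMSO) into wells with roughly 20 synchronized C. elegans N2 L1s and E. coli HB101 in liquid NGM, the sealed 96-well plates were shaken at 200 rpm for 6 days at 20 °C. Under a dissection microscope, survival and reproduction were graded ordinally by living worms per well. A grade of 0 stood for 0–10 worms and 4 for overgrown, starved wells; two biological replicates were averaged.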

SMILES	survival and reproduction score
CC1CCN(C(=O)CSc2nnc(-c3cc4ccccc4o3)o2)CC1	4
O=C(Nc1cccc(-c2noc(COc3ccccc3)n2)c1)c1cccs1	4
CCc1ccc(OCc2nc(-c3ccccn3)no2)cc1	3
CC(=O)Nc1ccc(NC(=O)c2ccccc2-c2nc(-c3cccc(C)c3)no2)cc1	4
O=C(Nc1ccccc1-c1nc(-c2ccncc2)no1)c1ccc(Cl)cc1	4
COc1ccc(-c2noc(C3CCCCC3)n2)cc1	4
COc1ccc(-c2noc(COc3ccc(Cl)cc3C)n2)cc1	4
Cc1cc(C)cc(OCc2nc(-c3cc(C)nc4ccccc34)no2)c1	4
COc1cccc(NC(=O)CSc2nnc(-c3ccc(C)cc3)o2)c1	4
Brc1ccc(OCc2nc(-c3cccs3)no2)cc1	4
Brc1ccc(-c2noc(-c3ccco3)n2)o1	4
COc1ccc(-c2noc(COc3ccc(C)c(C)c3)n2)cc1	4
Cc1ccccc1-c1noc(CSc2nc3ccccc3[nH]2)n1	4
N#Cc1ccccc1CSc1nnc(-c2ccccc2)o1	4
Clc1cc(Cl)c(OCc2nc(-c3ccncc3)no2)cc1Cl	4
CC(C)C(=O)Nc1ccccc1-c1nc(-c2ccncc2)no1	4
Clc1ccc(-c2nc(-c3ccc4c(c3)OCO4)no2)cc1	4
O=C(Nc1cccc(-c2noc(-c3cccnc3)n2)c1)c1cccs1	4
O=C(CSc1nnc(-c2cccnc2)o1)c1ccc(Br)cc1	4
Brc1ccc(-c2noc(CSc3ccccc3)n2)cc1	0 (active)

SMILES	survival and reproduction score
COc1ccc(C)cc1NC(=O)CSc1nnc(-c2ccc(Br)cc2)o1	4
COc1ccccc1-c1nnc(SCC(=O)Nc2ccc(Br)cn2)o1	4
COc1ccc(CC(=O)Nc2ccc(-c3noc(-c4ccc(F)cc4)n3)cc2)cc1	4
O=C(CSc1nnc(-c2ccccc2)o1)Nc1cc(C(F)(F)F)ccc1Cl	4
Cc1ccc(-c2nnc(SCc3c(C)cc(C)cc3C)o2)cc1	4
Cc1cccc(-c2nnc(SCC(=O)NC(C)c3ccccc3)o2)c1 (centres undefined)	4
CCOc1nc(-c2ccccc2)ccc1-c1noc(-c2ccccc2F)n1	4
Fc1ccc(OCc2nc(-c3ccccc3)no2)cc1	3.5
Cc1ccc(C)c(OCc2nc(-c3ccccc3Cl)no2)c1	4
O=C(CSc1nnc(-c2ccc(Cl)cc2)o1)Nc1ccccc1C(F)(F)F	4
Fc1ccc(-c2nc(-c3ccc4c(c3)OCO4)no2)cc1	4
Cc1ccc(SC(C)c2nc(-c3cccnc3)no2)cc1 (centres undefined)	4
c1ccc(-c2noc(-c3cccs3)n2)cc1 [tioxazafen]	0 (active)
Cc1ccc(SCc2nc(-c3cccc(C)c3)no2)cc1	4
CC(C)(Oc1ccc(Cl)cc1)c1nc(-c2ccncc2)no1	0.5 (active)
COc1cccc(-c2noc(COc3cccc(C)c3)n2)c1	4
CC(C)CCC(=O)Nc1ccccc1-c1nc(-c2ccncc2)no1	4
Fc1ccc(-c2noc(COc3ccccc3Cl)n2)cc1	4
Cc1ccccc1OCc1nc(-c2cccc(NC(=O)c3ccco3)c2)no1	4
